Hit rate of the full screen: of about 1,300 compounds, about 420 (32%) were called active. Inconclusive results (about 32%) are left out. Calls come from the whole dose curve; as a rule, active = well fitted inhibition curve with a large enough effect; inconclusive = small, poorly fitted or top-dose-only effect; inactive = no such curve, though single readings can be large or run the other way. The list shows a part of the results.
Potency is the fitted concentration of half-maximal effect.

In the experiment the target is C-terminal-binding protein 1 (Homo sapiens) (UniProt Q13363). The experiment can be described thus: qHTS for Inhibitors of the Phosphatase Activity of Eya2: Carboxyl-terminal binding protein (CtBP) Counterscreen for Cherry-picked Compounds. Note: nearly all actives have a fitted effect of over 65% in size. Conditions: purified protein-protein binding, AlphaScreen, 3 h; series mostly up to 46.1 µM. The method, boiled down:
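AlphaScreen using 25 nM GST-E1A with 25 nM CtBP-6xHIS; compounds at 2.5 nM–46 uM final, 2 h at room temperature, then donor/acceptor beads (20 ug/mL) for 1 h in the dark. Signal normalized to E1A peptide inhibitor (maximum inhibition) and DMSO.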
As to `O=c1c2ccccc2c(C=Nc2cccc(S(=O)(=O)NC3=NCCCCC3)c2)c(O)n1Cc1ccccc1`, the Potency entry was “inactive”. As for `Cc1ccc(Nc2nnc(SCC(=O)c3c(N)n(C4CC4)c(=O)[nH]c3=O)s2)cc1C`, the entry is “inactive”; as for `Nc1ccc2c(c1Cl)C(=O)c1ccc(N)c(Cl)c1C2=O`, 6.01 µM (active). In the case of `CSc1nnc2c(n1)OC(C)=Nc1ccccc1-2`, the Potency was 12 µM (active).

As for `CCOc1ccc(Br)cc1S(=O)(=O)NC1CC(C)(C)NC(C)(C)C1`, the Potency entry was “inactive”.

As for `Cc1ccc(C(=O)Oc2ccc3ccc(=O)oc3c2)cc1`, the Potency entry was “inactive”. As for `COc1ccc(NC(=O)c2cc(S(=O)(=O)N3CCc4ccccc43)cn2C)cc1OC`, the entry is “inactive”; as for `COc1ccc2c(c1)c1nnc(SC(C)C)nc1n2C`, 4.78 µM (active); as for `Cc1cc(NS(=O)(=O)c2ccc(NC(=O)c3cnc(Cl)c(Cl)c3)cc2)nc(C)n1`, 1.69 µM (active). To `CN(C)c1ccc(C(CNS(=O)(=O)c2ccc(F)c(F)c2)c2c[nH]c3ccccc23)cc1` (stereo not drawn) belongs “inactive”; to `O=C(NCCC1=CCCCC1)c1[nH]c(C(F)(F)F)nc1-c1ccccc1`, “inactive”; to `Cc1ccc(-c2csc(NC(=O)c3ccccc3F)c2C(=O)O)cc1`, 9.53 µM (active). To `CCOC(=O)c1ccc(NC(=O)c2nc[nH]c2C(=O)N[C@@H](Cc2ccccc2)C(=O)OC(C)(C)C)cc1` belongs “inactive”. For the compound `CCN(CC)c1ccc(NC(=S)NC(=O)c2cccs2)cc1`, the Potency was 10.7 µM (active). To `CCc1ccc2nc(N(CCN(C)C)C(=O)c3ccc4ncsc4c3)sc2c1` belongs “inactive”; to `COc1ccc(Oc2nc(-c3ccccn3)ncc2OC)cc1`, 10.7 µM (active); to `Cc1ccccc1Nc1c(-c2ccccn2)nc2ccccn12`, 2.69 µM (active). To `COC1=C(Nc2ccc(OC)cc2)C(=O)c2ccccc2C1=O` belongs 6.75 µM (active). To `COc1ccccc1N1CCN(C(=O)c2ccc(-c3nc4ccccc4s3)o2)CC1` belongs “inactive”. On to `Cc1nn(C)c(Cl)c1CN1CCCC(CO)(Cc2cccc(Cl)c2)C1` (stereo not drawn), for which the Potency entry is “inactive”. To `Cc1cn2c(nc(=O)c3cccnc32)s1` belongs 12 µM (active). As for `COc1ccc(N2CCN(C(=O)CCC(=O)N3CC(C)Oc4ccc(C)cc43)CC2)cc1` (stereo not drawn), the entry is “inactive”.

In the case of `CCCCc1cc(=O)oc2cc(OCC(=O)N3CCC(C(=O)O)(c4ccccc4)CC3)ccc12`, the Potency result was “inactive”.

Turning to `Oc1ccccc1-n1c(-c2ccccc2)ccc1-c1ccccc1`, the Potency result is “inactive”. As for `O=C(COc1ccccc1/C=C1/NC(=O)NC1=O)Nc1ccccc1`, the entry is “inactive”. As for `Oc1c(Cl)cc(CN2CCOCC2)c2cccnc12`, the figure is 0.601 µM (active); as for `COc1cc(CNCc2ccc(OC)cc2OC)cc(OC)c1`, “inactive”; as for `Cc1cc(C)n2nc(SCCOc3ccccc3F)nc2n1`, 12 µM (active).

In the case of `CC1=C(C(=O)N2CCOCC2)CC(CC(=O)NC(c2ccccc2)c2ccccc2)C(=O)N1Cc1ccc(C(C)(C)C)cc1` (stereo not drawn), the Potency entry was “inactive”. For `COc1ccc(Nc2nc(N)nc(CSC(=S)N3CCCCC3)n2)cc1`, the Potency entry was “inactive”. As for `Cc1ccc2c(/C=C/c3ccc(N(C)C)cc3)c(C)cnc2c1`, the figure is 10.7 µM (active); as for `Cc1nc(-n2[nH]c3c(c2=O)CCCC3)[nH]c(=O)c1Cc1ccccc1`, 13.5 µM (active); as for `Nc1ccccc1C(=O)NNc1c2ccccc2nc2ccccc12`, 6.75 µM (active). As for `O=C(N[C@@H]1CC[C@H](CCn2cc(-c3ccccn3)nn2)O[C@@H]1CO)c1ccncc1`, the figure is 12 µM (active); as for `CC1(C)CC(=O)C=C(c2ccc(COC(=O)c3cc(F)cc(F)c3)cc2)C1=O`, “inactive”; as for `COc1cc(CNC(=O)Nc2nc(C(N)c3ccccc3)cs2)cc(OC)c1OC` (stereo not drawn), 13.5 µM (active). As for `COc1cc2c(cc1OC)-c1cc(Nc3ccccc3)nc(=O)n1CC2`, the figure is 6.75 µM (active); as for `Cc1ccc(C(=O)Nc2cccc(-c3nc4ncccc4o3)c2)cc1`, “inactive”; as for `O=c1c(O)cccc2cc(O)c(O)c(O)c12`, 15.1 µM (active). On to `CN1/C(=C\C=C2/SC(=S)NC2=O)C(C)(C)c2ccccc21`, for which the Potency was 12 µM (active).

As for `O=C(NCc1ccc2c3c(cccc13)C(=O)N2)c1cccs1`, the Potency entry is “inactive”. To `CN(C)c1ccc(/C=C2\C=Cc3ccccc32)c(Cl)c1` belongs 8.49 µM (active); to `COc1ccc(C(=O)C2CCCN(C(=O)c3cccc(N(C)C)c3)C2)cc1OC` (stereo not drawn), “inactive”. To `Cc1ccc(-n2[nH]c(C)c(C=Nc3ccc(S(=O)(=O)Nc4nccs4)cc3)c2=O)cc1C` belongs 7.57 µM (active). Regarding `C1=Cc2ccccc2/C1=C\c1cc2c3c(c1)CCCN3CCC2`, the Potency was 8.49 µM (active). To `Cc1cc(Nc2ccccc2C(=O)O)n(-c2cccc(Cl)c2)n1` belongs 7.57 µM (active). As for `Cc1cc(NC(=O)CSc2nnc(Nc3ccccc3F)s2)no1`, the entry is “inactive”. To `COc1ccc(NC(=O)c2ccc(CN3CCc4ccccc4C3)cc2)c(OC)c1` belongs “inactive”. On to `O=S(c1cc(Cl)cc(Cl)c1O)c1cc(Cl)cc(Cl)c1O`, for which the Potency was 3.38 µM (active). Consider `CN(C)c1ccc(-c2ccnc3c2CC(C)(C(=O)Nc2ccc(Cl)c(C(F)(F)F)c2)O3)cc1` (stereo not drawn), for which the Potency entry is “inactive”.

Take `CSc1nc(NCCOCCO)c2sc3nc(-c4ccco4)c4c(c3c2n1)CCC4`: the Potency is 5.36 µM (active). `Cc1oc(-c2ccc(-c3ccccc3)cc2)nc1CN(C)C1CCOC1` (stereo not drawn): the Potency result is “inactive”. To `C[C@H](CCC(=O)NCC(=O)O)[C@H]1CC[C@H]2[C@@H]3[C@H](O)C[C@@H]4C[C@H](O)CC[C@]4(C)[C@H]3C[C@H](O)[C@]12C` belongs “inactive”; to `CN(C)c1ccc(/C=C/C=C2/C=Cc3ccccc32)cc1`, 5.36 µM (active). As for `COc1ccc(CC(=O)Nc2cccc(Cl)c2C)cc1S(=O)(=O)N1CCOCC1`, the entry is “inactive”. As to `CCC(=O)Nc1nc2c(OC)ccc(OC)c2s1`, the Potency entry was “inactive”. As for `C[N+](C)(CCCCCI)c1ccc(/C=C/c2nc3ccccc3s2)cc1`, the figure is 12 µM (active); as for `Oc1c(Br)cc(Br)cc1CNc1cccc2cccnc12`, 5.36 µM (active); as for `CCOC(=O)Cc1nnc(NC(=O)CSc2nnc3c(n2)[nH]c2ccccc23)s1`, 15.1 µM (active). As for `Cc1ccc(C(=O)N/C(=C\c2ccco2)C(=O)NCCCn2ccnc2)cc1`, the figure is 3.79 µM (active); as for `O=C(CN1C(=O)c2ccccc2C1=O)Nc1nc(-c2cccc([N+](=O)[O-])c2)cs1`, “inactive”.

`COc1ccc(OC)c(Nc2nc(-c3sc(N)nc3C)cs2)c1`: the Potency was 8.49 µM (active).

`Cc1sc(NC(=O)C2=COCCO2)c(C(N)=O)c1C`: the Potency result was “inactive”.

Values taken from PubChem BioAssay AID720541 (National Center for Advancing Translational Sciences (NCATS), 2013).
